Data on 27 compounds can be found in PubChem BioAssay AID463173 (ICCB-Longwood Screening Facility, Harvard Medical School, 2010).

About 1,700 (3.3%) of roughly 52,000 compounds were called active. The list comes from a sample in which actives are over-represented; it also holds similar structures and randomly drawn compounds. Unmarked numbers belong to inactive results. Cut-off read from the data, not from the text of the source: active = survival mostly below about 52% (no sharp cut-off); inactive = mostly above about 56%.

For the experiment, the system named is Wild type. As to the kind of experiment: growth inhibition of S. aureus wild type versus tarO mutant, primary screen, teichoic acid synthesis inhibitors, RN4220, OD600 (AID 463173). The settings on record: S. aureus RN4220 wild type/DeltatarO growth, OD600, 18 h, active compounds read low, screened at 18.75 µg/mL (by protocol).
As for `COc1ccc(-c2cn3c(n2)sc2cc(C(=O)Nc4c(C)cccc4C)ccc23)cc1`, the survival is 83%. Take `CC1CCN(c2nc3nonc3nc2Nc2ccc(F)cc2)CC1`: the survival was 103%. Turning to `CCCN(CCC)C(=O)CSc1c2c(nc3ccc(Cl)cc13)CCCC2`, the survival is 52%. The result for `Cc1ccc2nc(-c3ccc(F)cc3)c(NC(C)(C)CC(C)(C)C)n2c1` reads 14% (active). To `COc1ccc(CC(=O)Nc2c(C(=O)N3CCN(c4ccccc4)CC3)oc3ccccc23)cc1OC` belongs 76%; to `O=C(Nc1ccc(C(=O)N2CCN(c3ccccc3)CC2)cc1)c1nsc2ccccc12`, -3% (active). With `COc1ccc2c(c1)Cc1sc(NC(=O)c3cccc(C)c3)nc1-2`, the survival is 7% (active). On to `CC(C)(C)Sc1ccc(SC#N)s1`, for which the survival was 23% (active). The result for `CCCn1c2ccccc2c2cnn(CC(=O)NCC3CCN(Cc4ccc(F)cc4)CC3)c(=O)c21` reads 74%; that for `Cc1ccc2nc(Cl)c3cc(C(=O)NC4CCCCCC4)sc3c2c1`, 119%. As for `O=S1(=O)c2ccccc2N(Cc2ccccc2Cl)c2ccccc21`, the survival is 80%. To `O=C(Nc1ccc(N2CCN(CCOc3ccc(Cl)cc3)CC2)c(C(=O)O)c1)c1ccc(F)cc1` belongs -3% (active). In the case of `CCc1cccc(C)c1NS(=O)(=O)c1ccc(-n2cccn2)cc1`, the survival is 128%. Take `COc1ccccc1-c1nn(CCC(=O)Nc2ccccc2)c2nc(C)cc(C)c12`: the survival was 86%. For the compound `Cc1ccc(C(=O)Nc2ccc(C(=O)O)cc2)cc1S(=O)(=O)Nc1ccccc1`, the survival is 73%. The result for `Cc1cc(Sc2ccc(Cl)cc2)nc2ccccc12` reads 50%; that for `COC(=O)c1c(NC(=O)c2ccc(OC)cc2OC)sc2c1CCCCC2`, 56%. In the case of `CCN(c1ncnc2c1cnn2-c1cc(Cl)ccc1C)C1CCCCC1`, the survival was 80%. The result for `CC(OC(=O)c1cc2sccc2n1C)C(=O)NCC1CCCO1` (configuration not stated) reads 107%; that for `CC(=O)N1N=C(N)SC1c1ccccc1` (configuration not stated), 104%; that for `COc1ccc(CCC(=O)NC2CC(=O)N(c3ccccc3)C2)cc1` (configuration not stated), 131%.

For `CCN(CC)S(=O)(=O)c1cc(-c2onc(C)c2C)ccc1OC`, the survival was 87%. As to `Cc1ccc(OC(C)C(=O)Nc2nonc2-c2ccc(Br)cc2)cc1C` (configuration not stated), the survival is 72%. On to `CCC(C)NC(=O)CSc1c2c(nc3cc(Cl)ccc13)CCCC2` (configuration not stated), for which the survival was 82%.

Regarding `COc1ccc(NC(=O)CSc2nc(-c3ccc(OC)cc3)[nH]c2-c2ccc(OC)cc2)cc1`, the survival was 76%. In the case of `COC(=O)c1ccccc1NC(=O)NCCc1c(C)nn(C)c1C`, the survival was 82%. The result for `CCc1ccc(NC(=O)CC(NCc2cccnc2)C(=O)O)cc1` (configuration not stated) reads 74%.
